In the library only some 9% were active in any assay of this set; here they are far more common.
JMJD2A Tudor – qHTS Assay for Inhibitors of JMJD2A-Tudor Domain; 390,000 tested, 4.4% active; Lysine-specific demethylase 4A (Homo sapiens), O75164; AlphaScreen JMJD2A-Tudor / H3K4me3 peptide binding; Potency, µM (series often up to 114 µM), hits mostly inhibitors; also: nearly all actives have a fitted effect of over 50% in size
G9a inh – qHTS Assay for Inhibitors of Histone Lysine Methyltransferase G9a. Histone-lysine N-methyltransferase EHMT2 (Homo sapiens), Q96KQ7. G9a H3K9 monomethylation, AlphaScreen, 2 h. Potency, µM (titrated, usually from 102 µM), most hits filed as inhibitors. 350,000 tested, 8.8% active; also: nearly all actives have a fitted effect of over 75% in size
Target sequence (Q96KQ7 913-1193 limits assumed): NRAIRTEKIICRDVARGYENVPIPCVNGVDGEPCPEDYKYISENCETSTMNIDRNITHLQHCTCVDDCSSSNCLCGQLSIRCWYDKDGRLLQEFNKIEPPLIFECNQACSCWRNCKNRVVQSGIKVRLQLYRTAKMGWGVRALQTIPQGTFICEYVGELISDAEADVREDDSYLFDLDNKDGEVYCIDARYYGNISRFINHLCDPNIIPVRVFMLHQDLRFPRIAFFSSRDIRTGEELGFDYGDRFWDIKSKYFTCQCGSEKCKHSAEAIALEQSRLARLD
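G9a (20 nM) preincubated 15 min RT with compounds, then 500 nM biotinylated H3K9 peptide and 20 uM SAM added; 2 h RT reaction. Monomethyl-H3K9 product detected by AlphaScreen with anti-H3K9me1 antibody, streptavidin donor and anti-rabbit IgG acceptor beads.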
12-LOX inh – Primary qHTS assay for inhibitors of human arachidonate 12S-lipoxygenase (ALOX12): Round 2; Polyunsaturated fatty acid lipoxygenase ALOX12 (Homo sapiens), P18054; purified 12hLO, xylenol orange hydroperoxide absorbance; Potency, µM (highest dose often 108 µM), hits mostly inhibitors; 580,000 tested, 1.1% active; AID 1671190, 2021
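Purified human 12hLO (150 nM final) in 25 mM Hepes, 0.01% Triton X-100, pH 7.0 was preincubated 15 min at room temperature with compound. Then 40 uM arachidonic acid was added, 30 min. Hydroperoxide was read by Fe-XO absorbance ratio 573/405 nm.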
BAZ2B inh – qHTS Assay for Inhibitors of BAZ2B; Bromodomain adjacent to zinc finger domain protein 2B (Homo sapiens), Q9UIF8; AlphaScreen BAZ2B-H3K14Ac peptide displacement; 360,000 tested, 4.4% active; Potency, µM (series often up to 114 µM), most hits filed as inhibitors; also: nearly all actives have a fitted effect of over 60% in size
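Protein-peptide AlphaScreen: BAZ2B 50 nM, b-H3K14Ac 50 nM, 1x PBS pH 7.4 + 0.01% Tween-20. Preincubation 30 min RT; cpd 30 min RT (top 110 uM); beads 20 min RT, light-protected.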
HP1b chromo inh – HTS for Inhibitors of HP1-beta Chromodomain Interactions with Methylated Histone Tails. Potency, µM (series often up to 114 µM), most hits filed as inhibitors. AlphaScreen HP1-beta / biotin-H3K9me3 peptide binding. 390,000 tested, 0.56% active. Chromobox protein homolog 1 (Homo sapiens), P83916; also: nearly all actives have a fitted effect of over 70% in size
Target sequence (P83916 whole entry, looked up): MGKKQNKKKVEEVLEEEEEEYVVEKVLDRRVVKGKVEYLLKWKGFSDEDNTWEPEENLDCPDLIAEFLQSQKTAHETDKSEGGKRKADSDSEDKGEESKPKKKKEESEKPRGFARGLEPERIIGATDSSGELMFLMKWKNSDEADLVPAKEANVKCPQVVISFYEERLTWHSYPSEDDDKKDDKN
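AlphaScreen: HP1-beta (50 nM) preformed 30 min with biotin-H3(1-18)K9me3 peptide (50 nM) in PBS pH 7.4, 0.01% Tween-20. Compound added for 30 min at RT, then streptavidin donor/nickel chelate acceptor beads (10 ug/mL) for 30 min.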
PLK1 PBD block – qHTS for Inhibitors of PLK1-PDB (polo-like kinase 1 - polo-box domain): Primary Screen; Serine/threonine-protein kinase PLK1 (Homo sapiens), P53350; Plk1 PBD binding of FITC phosphopeptide, fluorescence polarization; Potency, µM, usual class: inhibitors; 360,000 tested, 2.8% active; AID 720504, 2013; also: series mostly up to about 57 µM; nearly all actives have a fitted effect of over 65% in size
Of the large screens only hits and unclear results are named; the others gave an inactive call. Calls follow the shape of the dose curve; as a rule, active = well fitted curve in the direction sought with a large enough effect; inconclusive = small, poorly fitted or top-dose-only effect, or another doubt; inactive = no such curve, though single readings can be large; an effect the other way counts as inactive or inconclusive.

COc1ccc(C(=O)N2C[C@@H](Oc3ccccc3)C[C@H]2C(=O)N2CCCC2)cc1F	none (no result: JMJD2A Tudor, G9a inh, BAZ2B inh, HP1b chromo inh, PLK1 PBD block)
COc1ccc(C(=O)NN2C(=O)C3C4C=CC(O4)C3C2=O)cc1 (stereo not drawn)	G9a inh 4.47µM
Cc1ccc(C(=O)CC(C(=O)O)P(=O)(c2ccccc2)c2ccccc2)cc1 (stereo not drawn)	G9a inh 71µM
Cc1nc2c(OCc3ccc(C(F)(F)F)cc3)cccn2c1N(C)C(=O)CCC1CCCC1	none (no result: JMJD2A Tudor, G9a inh, BAZ2B inh, HP1b chromo inh)
COc1cc(C(=O)OCC(=O)Nc2c(F)cccc2F)cc(OC)c1C	G9a inh 45µM, BAZ2B inh inconclusive
Cc1cccc(C)c1OCC(O)CN1CCN(c2ccccn2)CC1 (stereo not drawn)	G9a inh inconclusive (no result: BAZ2B inh)
COc1cc([N+](=O)[O-])ccc1NC(=O)NNC(=O)CCc1ccccc1	none
N#Cc1c(-c2ccccc2)nc(-c2ccncc2)[nH]c1=O	none
Cc1cc2c(=O)n(C)c(SCC(=O)NC3CCCC3)nc2s1	none
COc1ccc(NS(=O)(=O)c2cc3c(cc2C)N(C)CCO3)c(OC)c1	JMJD2A Tudor inconclusive, G9a inh inconclusive, BAZ2B inh 50µM
Cc1ccc2ncc(C(=O)N3CCN(c4ccccc4F)CC3)c(=O)n2c1	none (no result: PLK1 PBD block)
Clc1ccc(-c2nc(-c3ccccn3)no2)cc1	none (no result: JMJD2A Tudor, G9a inh, BAZ2B inh, HP1b chromo inh, PLK1 PBD block)
Cc1ccn2c(-c3csc(NCc4ccco4)n3)c(C)nc2c1	JMJD2A Tudor 100µM, G9a inh 45µM, BAZ2B inh inconclusive
N#CC(C(=O)c1ccco1)c1ccccn1 (stereo not drawn)	G9a inh 35µM
CCCC(=O)Nc1ccc(C(N)=O)cc1	none
Cc1cc2oc(=O)cc(CN3CCCCC3)c2cc1C	12-LOX inh inconclusive
CC(C)c1ccc(/C=C2\CC/C(=C\C=N\N(C)C)C2=O)cc1	JMJD2A Tudor inconclusive, G9a inh inconclusive, BAZ2B inh 56.2µM
Cc1ccc(N=C2NC(=O)CS2)cc1	none
Cc1ccc(CNC(=O)c2ccc(-n3cnc4cccnc43)cc2)cc1	none (no result: PLK1 PBD block)
Cc1ccccc1-n1c(SCC(=O)c2cc(C)n(C)c2C)nnc1-c1cccnc1	JMJD2A Tudor inconclusive, G9a inh inconclusive, BAZ2B inh inconclusive (no result: 12-LOX inh)
O=C(O)CSc1cc(C(=O)c2ccccc2O)cn2c(=O)c3c(-c4ccccc4)csc3nc12	JMJD2A Tudor 56µM, G9a inh inconclusive, 12-LOX inh inconclusive, PLK1 PBD block inconclusive (no result: BAZ2B inh)
CSC1=N/C(=C\c2ccc(F)cc2)C(=O)S1	G9a inh inconclusive
Nc1ccc(-c2ncc(-c3ccccc3)o2)cc1	JMJD2A Tudor inconclusive, G9a inh inconclusive, BAZ2B inh 28.2µM
Cc1nn(C)c(C)c1CNC(=O)/C=C/c1ccccc1F	none
O=C(NCc1ccc2c(c1)OCO2)C1CCN(C(=O)Nc2ccc(Cl)cc2)CC1	none
c1ccc(NC2=NCCN2CC2CCCCC2)cc1	12-LOX inh inconclusive
Cc1ccc(N2CCN(c3ncccc3[N+](=O)[O-])CC2)c(C)c1	JMJD2A Tudor 40µM, G9a inh 18µM, BAZ2B inh 28µM, HP1b chromo inh inconclusive
CN(Cc1cccc2ncccc12)C(=O)c1cnn(-c2ncc3c(n2)-c2ccccc2CC3)c1C1CC1	none (no result: JMJD2A Tudor, G9a inh, BAZ2B inh, HP1b chromo inh, PLK1 PBD block)
Cc1cc(C)cc(NC(=O)CN2CCN(c3ccccc3)CC2)c1	none
Cc1nn(C)c(Cl)c1S(=O)(=O)N[C@@H](c1ccccc1)[C@]1(C)C[C@H]1[C@@H](C)C(=O)Nc1ccc2ccccc2c1	G9a inh 50.1µM
CCOC(=O)c1c(CSc2ccsc2)n(C)c2cc(Br)c(O)c(CN(C)C)c12	JMJD2A Tudor inconclusive, G9a inh 32µM, 12-LOX inh inconclusive, BAZ2B inh inconclusive
Cc1ccc(C(=O)Nc2ccc(C(=O)N/N=C/c3ccncc3)cc2)cc1	G9a inh 31.6µM, BAZ2B inh inconclusive (no result: JMJD2A Tudor, 12-LOX inh, HP1b chromo inh, PLK1 PBD block)
C=CCc1ccccc1OCC(O)CN1CCOCC1 (stereo not drawn)	12-LOX inh 39.8µM (no result: G9a inh, BAZ2B inh)
COc1ccc(N2CCN(C(=O)C3Cc4ccccc4CN3C(=O)c3ccccc3)CC2)cc1 (stereo not drawn)	G9a inh 50µM, BAZ2B inh inconclusive
Cc1ccc(-c2nn(Cc3ccccc3)cc2/C=C/C(=O)O)cc1	none
Cc1ccc(C(=O)CC2(O)C(=O)N(C)c3ccccc32)o1 (stereo not drawn)	G9a inh 50µM
COCc1nnc(NC(=O)c2cc(Cl)ccc2OC)s1	12-LOX inh inconclusive, PLK1 PBD block 30µM
Cc1nn2c(N3CCOCC3)c3c(nc2c1-c1ccccc1)CCCC3	none
COc1cc(C(c2nnnn2C2CCCC2)N2CCc3ccccc3C2)ccc1O (stereo not drawn)	JMJD2A Tudor inconclusive, G9a inh 1.8µM, 12-LOX inh inconclusive, HP1b chromo inh inconclusive, PLK1 PBD block 21µM
CC(=O)Nc1ccc2c(COC(=O)CC3Sc4ccccc4NC3=O)cc(=O)oc2c1 (stereo not drawn)	JMJD2A Tudor 79µM, BAZ2B inh 56µM, HP1b chromo inh inconclusive (no result: G9a inh)
CC(C)(C)c1ccc(OCC(=O)NNC(=O)Nc2ccccc2)cc1	none
CCOC(=O)CC(=O)Nc1ccc(Br)cc1C(=O)O	JMJD2A Tudor 56.2µM, G9a inh inconclusive
CCC(C)n1c(OC)nc2c1c(=O)n(C)c(=O)n2C (stereo not drawn)	JMJD2A Tudor 11µM, PLK1 PBD block 2.7µM
CCCCn1c(O)c(C2=Nc3ccccc3SC(c3ccc(O)cc3)C2)c(=O)[nH]c1=O (stereo not drawn)	12-LOX inh 28.2µM (no result: JMJD2A Tudor, G9a inh, BAZ2B inh, HP1b chromo inh, PLK1 PBD block)
COc1ccc(-c2cc(C(=O)NCCc3cnc[nH]3)c3c(c2)N(C)CCO3)cn1	none (no result: JMJD2A Tudor, G9a inh, BAZ2B inh, HP1b chromo inh, PLK1 PBD block)
